Gal4-VP16 FLuc = VP16 counterscreen qHTS for inhibitors of ROR gamma transcriptional activity | Potency, µM (top dose mostly 53.6 µM), for inactives: top-dose activity, negative = inhibition, most hits filed as inhibitors | 310,000 tested, 3.5% active | Drosophila S2 Gal4-VP16 UAS-luciferase, luminescence, 20 h;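 also: Gal4-VP16 expression switched on by copper sulfate through the metallothionein promoter; potency is read from the fitted curve at half-maximal effect; % is scaled to controls: 0 for no effect and ±100 for the full control effect; nearly all actives have a fitted effect of over 50% in size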
MCF10A rereplic = A quantitative high throughput screen for small molecules that induce DNA re-replication in MCF 10a normal breast cells; 350,000 tested, 2.9% active; MCF 10A DNA re-replication, Hoechst nuclear intensity, 48 h; Potency, µM (series often up to 46.1 µM), inactives show top-dose activity, positive = re-replication, most hits filed as activators; also: potency is read from the fitted curve at half-maximal effect; % of control where 0% means no effect; nearly all actives have a fitted effect of over 50% in size
RORg inh = qHTS for inhibitors of ROR gamma transcriptional activity | 310,000 tested, 5.4% active | Potency, µM (doses to about 53.6 µM), for inactives: at the top dose activity change, negative = inhibition, actives largely listed as inhibitors | AID 2551, 2010 | Nuclear receptor ROR-gamma (Mus musculus), P51450 | Drosophila S2 Gal4-RORgamma UAS-luciferase reporter, 20 h; also: potency is read from the fitted curve at half-maximal effect; % is scaled to controls: 0 for no effect and ±100 for the full control effect; nearly all actives have a fitted effect of over 60% in size
Target sequence (P51450 whole entry, looked up, the tested form may be a part): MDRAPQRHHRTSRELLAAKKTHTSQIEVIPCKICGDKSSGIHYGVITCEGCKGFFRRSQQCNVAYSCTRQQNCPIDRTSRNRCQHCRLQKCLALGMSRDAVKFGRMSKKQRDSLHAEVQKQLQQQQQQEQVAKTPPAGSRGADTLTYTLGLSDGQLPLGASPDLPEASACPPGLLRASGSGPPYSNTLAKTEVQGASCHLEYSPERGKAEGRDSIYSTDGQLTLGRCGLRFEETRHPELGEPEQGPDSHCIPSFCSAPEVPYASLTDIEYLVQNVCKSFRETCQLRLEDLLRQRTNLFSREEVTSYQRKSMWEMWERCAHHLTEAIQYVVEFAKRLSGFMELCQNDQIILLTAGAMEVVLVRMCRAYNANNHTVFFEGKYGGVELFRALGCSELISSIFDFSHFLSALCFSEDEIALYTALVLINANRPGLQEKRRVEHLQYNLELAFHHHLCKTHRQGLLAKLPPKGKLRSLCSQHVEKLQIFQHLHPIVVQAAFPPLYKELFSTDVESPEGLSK
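A Gal4/UAS one-hybrid system in insect cells: metallothionein-promoter Gal4–ROR gamma fusion plus Photinus luciferase reporter. Copper sulfate 700 uM final, 20 hr ambient incubation, luminescent detection after 10 min with reagent.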
SW480 rereplic = A quantitative high throughput screen for small molecules that induce DNA re-replication in SW480 colon adenocarcinoma cells | Potency, µM (highest dose often 46.1 µM), for inactives: top-dose re-replication activation, usual class: activators | 340,000 tested, 1.8% active | SW480 DNA re-replication, Hoechst DNA content imaging, 48 h | AID 624297, 2012; also: potency is read from the fitted curve at half-maximal effect; % of control where 0% means no effect; nearly all actives have a fitted effect of over 55% in size
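Quantitative HTS format with DMSO vehicle controls; 48 hr drug incubation at 37 C, then 40 min Hoechst staining and scanning imager measurement at 405 nm excitation.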
Giardia kill = Small Molecules that selectively kill Giardia lamblia: qHTS; Giardia lamblia trophozoite viability; activity change, % at 7.66 µM, hits read low; 340,000 tested, 0.15% active; AID 540267, 2011; in the data active = activity change below about -80%; inconclusive = between about -30% and that limit;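 also: parasites exposed to compound for two days anaerobically before the ATP read; % is scaled to controls: 0 for no effect and ±100 for the full control effect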
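ATP-content bioluminescence gauges trophozoite survival. Cells (100/well) receive compound and incubate anaerobically for 48 hrs at 37 deg C; detection reagent follows for 15-30 min at room temperature.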
BCR signal inh = qHTS Assay to Find Inhibitors of Chronic Active B-Cell Receptor Signaling; ABC-DLBCL IkBa-CBG/CBR reporter, luminescence ratio, 4 h; Potency, µM (top dose mostly 46.1 µM), without a hit: top-dose activity change, negative = inhibition, actives largely listed as inhibitors; 340,000 tested, 0.05% active; AID 493014, 2011; active = well fitted inhibition curve with a large enough effect in the signal ratio, with a control signal flat, not every such curve was filed as active; inconclusive = small, poorly fitted or top-dose-only effect, or effect the other way, or a change in a side signal; the % refers to the signal ratio;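 also: potency is read from the fitted curve at half-maximal effect; plate controls were basal doxycycline-induced cells for no effect and cells given 10 µM MG132 for full effect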
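Cell line TMD8 (human ABC DLBCL), stably expressing tet-inducible CBG68-IkBa fusion and CBR; IMDM/0.5% FBS; cpd up to 46 uM; dox induction, 4 h, 37C/5% CO2; dual luminescence; green/red ratio; MG132 control.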
Active calls of the source: *; [ ] = dose if it differs, or a comment. Sampled rows, rich in hits. Any-hit rate of the full collection: about 8.3%. Unless noted, calls follow the shape of the dose curve; as a rule, active = well fitted curve in the direction sought with a large enough effect; inconclusive = small, poorly fitted or top-dose-only effect, or another doubt; inactive = no such curve, though single readings can be large; an effect the other way counts as inactive or inconclusive.

`S=c1[nH]nc(-c2ccc3c(c2)OCO3)n1-c1ccccc1` gave Gal4-VP16 FLuc 11µM*, MCF10A rereplic -35%, RORg inh 8.9µM*, SW480 rereplic 3%, Giardia kill 3 and BCR signal inh 6%.
CCOc1ccc(NC(=O)CC2C(=O)N(c3ccc(OC)cc3)C(=O)N2CCc2ccc(OC)c(OC)c2)cc1 (configuration not stated) was read as Gal4-VP16 FLuc -4%, MCF10A rereplic 3%, RORg inh inconclusive, SW480 rereplic 4%, Giardia kill 7 and BCR signal inh inconclusive.
O=c1[nH]c(=O)c2nc3c4ccccc4c4ccccc4c3nc2[nH]1 was read as Gal4-VP16 FLuc -12%, MCF10A rereplic 2.6µM*, RORg inh 0%, SW480 rereplic inconclusive, Giardia kill -6 and BCR signal inh inconclusive.
`Cc1ccc(S(=O)(=O)N2CCC(C(=O)NCCCN3CCCC3=O)CC2)cc1C` gave Gal4-VP16 FLuc -7%, MCF10A rereplic 1%, RORg inh 0%, SW480 rereplic -3%, Giardia kill -7 and BCR signal inh -1%.
For O=C(CCNC(=O)c1ccccc1)NCCCc1ccccc1 the results were MCF10A rereplic -4%, SW480 rereplic 4%, Giardia kill 0 and BCR signal inh 4%.
`COC(=O)NC(CC(C)=O)c1cccc(F)c1` (configuration not stated) gave Gal4-VP16 FLuc -4%[10 µM] and RORg inh 26%[10 µM].
Screening CCCOc1cc2c(C#N)c(N3CCCC3)nc(N)c2c(N)n1 returned MCF10A rereplic inconclusive, SW480 rereplic inconclusive and Giardia kill 25.
COc1ccc(NC(=O)c2ccc3c(=O)n(-c4ccc(OC)cc4OC)c(=S)[nH]c3c2)cc1 was read as Gal4-VP16 FLuc 11µM*, MCF10A rereplic 4%, RORg inh 5µM*, SW480 rereplic -11%, Giardia kill 13 and BCR signal inh 5%.
`O=C(c1ccc(NS(=O)(=O)c2ccc(F)cc2)cc1)N1CCC1` gave MCF10A rereplic -4%, SW480 rereplic -5%, Giardia kill 0 and BCR signal inh -10%.
`NC(=S)Nc1cccc2cn[nH]c12` gave Gal4-VP16 FLuc -17%, MCF10A rereplic 1%, RORg inh -2%, SW480 rereplic -2%, Giardia kill 9 and BCR signal inh 2%.
For CSc1ccccc1OCc1cc(C(=O)N(C)Cc2cnccn2)no1 the results were Gal4-VP16 FLuc 26%, MCF10A rereplic 6%, RORg inh 34%, SW480 rereplic -1%, Giardia kill 11 and BCR signal inh inconclusive.
`Cn1c(SCC(=O)NNC(=O)Nc2ccc(Cl)cc2)nnc1-c1ccccc1` gave Gal4-VP16 FLuc -7%, MCF10A rereplic 8%, RORg inh 1%, SW480 rereplic -1%, Giardia kill -4 and BCR signal inh inconclusive.
Screening O=C1c2ccccc2S(=O)(=O)N1CCCN1C(=O)c2ccccc2S1(=O)=O returned MCF10A rereplic 0%, SW480 rereplic 0% and Giardia kill -10.
O=C(Nc1nc(-c2ccccc2)c(-c2ccccc2)o1)c1ccc(F)cc1 was read as Gal4-VP16 FLuc 2.8µM*, MCF10A rereplic inconclusive, RORg inh 1.4µM*, SW480 rereplic 4%[9.22 µM], Giardia kill -4 and BCR signal inh inconclusive.
Screening O=C(Nc1sc2c(c1-c1nc3ccccc3[nH]1)CCCC2)C1CCCC1 returned Gal4-VP16 FLuc -10%, MCF10A rereplic 19%, RORg inh 10µM*, SW480 rereplic -7%[9.22 µM], Giardia kill -27 and BCR signal inh inconclusive.
CCCC(=O)NC(c1ccc(N(C)C)cc1)c1ccc2cccnc2c1O (configuration not stated) was read as Gal4-VP16 FLuc 2.8µM*, MCF10A rereplic inconclusive, RORg inh 2.5µM*, SW480 rereplic inconclusive, Giardia kill 7 and BCR signal inh -14%.
O=C(O)c1ccc2c(c1)C(=O)N([C@H](Cc1ccc(F)cc1)C(=O)O)C2=O was read as Gal4-VP16 FLuc -7%, RORg inh 0% and BCR signal inh -5%.
Screening Cc1ccc(NC(=O)c2ccc(OC(=O)c3ccco3)cc2)cc1 returned Gal4-VP16 FLuc -1%, MCF10A rereplic 21µM*, RORg inh 32%, SW480 rereplic inconclusive, Giardia kill -26 and BCR signal inh -3%.
CCCCn1c(N)c(N(CC(C)C)C(=O)CCNC(=O)c2ccc(Cl)cc2)c(=O)[nH]c1=O was read as MCF10A rereplic 1%, SW480 rereplic -8%, Giardia kill 8 and BCR signal inh -1%.
For N/C(COc1ccc(F)cc1)=N\NC(=O)c1cccnc1Oc1ccccc1 the results were Gal4-VP16 FLuc 4.5µM*, MCF10A rereplic 1%, RORg inh 2.5µM*, SW480 rereplic 0%[9.22 µM], Giardia kill -18 and BCR signal inh -2%.
For Oc1ccc(CN2CCN(Cc3ccccc3)CC2)c2cccnc12 the results were Gal4-VP16 FLuc -1%, MCF10A rereplic 13%, RORg inh 5%, SW480 rereplic inconclusive, Giardia kill -15 and BCR signal inh 0%.
`Cc1ccccc1CN1CCC(n2nccc2NC(=O)CCOc2ccccc2)CC1` gave Gal4-VP16 FLuc 3%, MCF10A rereplic 1%, RORg inh -5%, SW480 rereplic inconclusive, Giardia kill -23 and BCR signal inh -13%.
`O=C(Nc1ncc([N+](=O)[O-])s1)c1cccs1` gave Gal4-VP16 FLuc 10µM*, MCF10A rereplic inconclusive, RORg inh inconclusive, SW480 rereplic -66%, Giardia kill -87* and BCR signal inh inconclusive.
`Nc1ccc(Sc2ccccc2)nc1` gave MCF10A rereplic 7%, SW480 rereplic 12% and Giardia kill -12.
For COc1ccc(S(=O)(=O)N(C)CC(=O)NCc2ccccn2)cc1 the results were Gal4-VP16 FLuc -16%, MCF10A rereplic 1%, RORg inh 1%, SW480 rereplic 1%, Giardia kill 15 and BCR signal inh 7%.
COc1ccc(NC(=S)N(CCC(C)C)C(C)c2ccncc2)cc1 (configuration not stated) was read as Gal4-VP16 FLuc inconclusive, MCF10A rereplic 10%, RORg inh inconclusive, SW480 rereplic -5%, Giardia kill 3 and BCR signal inh 0%.

Compound activity: PubChem, National Center for Advancing Translational Sciences (NCATS)
